Compounds without any hit were thinned out: in the full panel of roughly 83,000, 20% have a hit.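 Activity criterion: percent growth below 10, measured after cells in 96-well plates were exposed to a single compound concentration for 48 hours.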 Unmarked numbers belong to inactive results. Calls of active or inactive are those of the source.
Tested on: OVCAR-8 ovarian
Experiment: NCI-60 one-dose screen, 48 h (100 = growth as untreated, 0 = no growth, -100 = all killed)
Settings: 10 µM unless noted

Q: How did the growth turn out when `C#CCOc1ccc(/C=N/Nc2nc(-c3cc4cc(OC)ccc4oc3=O)cs2)cc1OC` was run?
A: 50.8%

Q: With `COc1cc(-c2nc3cc(Cl)c(Cl)cc3[nH]2)ccc1OCc1nnc(-c2cccs2)o1` as the molecule, how does the growth read?
A: 38%

Q: `COc1ccc(N2N=C(c3ccc4c(c3)OCO4)CC2c2cccc(NC(=O)CCCNS(=O)(=O)c3ccc(F)cc3)c2)cc1` (centres undefined) was tested. Which growth did it give?
A: 78.8%

Q: `C=C1CC[C@@H]2[C@]3(C)COC(c4ccccc4)O[C@@H]3CC[C@@]2(C)[C@@H]1C/C=C1/C(=O)OCC1OC(C)=O` (some centres undefined) was tested. Which growth did it give?
A: -64.9% (active)

Q: For `Cc1sc2c(c1C)C(c1ccc(Cl)cc1)=N[C@@H](CC(=O)NCCCCCNC(=O)COc1ccc(C3CCC(=O)NC3=O)cc1)c1nnc(C)n1-2` (some centres undefined), which growth is on record?
A: 16.2%

Tested on: OVCAR-5 ovarian
Experiment: as above
Settings: 10 µM unless noted

Q: How did the growth turn out when `COc1c(F)ccc(C(=O)Nc2ccc3nc(NC(=O)C4CCCN(S(=O)(=O)c5ccc(Br)s5)C4)sc3c2)c1F` (centres undefined) was run?
A: 105%

Q: Which growth does the source give for `Cc1ccc(-c2nc(Nc3ccccc3S(N)(=O)=O)c3ccccc3n2)cc1` here?
A: 85.3%

Q: Which growth does the source give for `Clc1cccc(Cl)c1/C=C/c1cc(/C=C/c2ccc(Br)cc2)c2ccccc2n1` here?
A: 97.4%

Q: How did the growth turn out when `COc1ccc(/C=C/c2n(Cc3ccc4ccccc4c3)c3ccccc3[n+]2Cc2ccc3ccccc3c2)cc1` was run?
A: -98.4% (active)

Q: Which growth does the source give for `C#CCOc1cc(N(CC)CC)ccc1C(C(=O)NC(C)(C)C)N(C(=O)C1CCc2cc(F)ccc2O1)c1ccc(Br)cc1` (centres undefined) here?
A: 87.1%

Q: With `CSc1ccc(C(=O)Nc2ccc3nnn(/C(C#N)=C/c4ccccn4)c3c2)cc1` as the molecule, how does the growth read?
A: -77.4% (active)

Q: `COC(=O)/C=C/c1cccc2c1C(=O)NC(C)(c1cc3ccccc3oc1=O)N2` (centres undefined) was tested. Which growth did it give?
A: 77.6%

Q: Which growth does the source give for `CCCSc1nc(NCCc2c[nH]c3ccccc23)c(C#N)c(-c2ccc(F)cc2)n1` here?
A: 82.6%

Q: How did the growth turn out when `COc1ccc(C(=O)/C=C/c2ccc(OCc3ccc(F)cc3)c(OC)c2)cc1OC` was run?
A: 1.16% (active)

Q: `Cn1cc(-c2cc(N)n3nc(-c4c[nH]c5ccccc45)cc3n2)c2cc(Br)cnc21` was tested. Which growth did it give?
A: -77.6% (active)

Q: For `C/C(=N\N=C\c1cc([N+](=O)[O-])ccc1Cl)c1ccc2c(c1)Nc1ccccc1S2`, which growth is on record?
A: 69.4%

Q: `CN(C)c1nc(NCCNS(=O)(=O)c2ccc(C3=Nc4c(N)nc(N)nc4NC(c4ccc(C(F)(F)F)cc4)C3)cc2)nc(Nc2ccc(F)cc2)n1` (centres undefined) was tested. Which growth did it give?
A: 29.5%

Q: `Cn1cc(-c2cc(N)n3nc(-c4cn(C)c5ccc(Cl)cc45)cc3n2)c2ccccc21` was tested. Which growth did it give?
A: 108%

Q: `O=C(/C=C/c1ccc(-c2ccccc2)cc1)c1nc2ccccc2n1Cc1ccc(Br)cc1` was tested. Which growth did it give?
A: 74.7%

Q: With `COc1cc2c(c(OC)c1OC)C(=O)CC(c1cccc(NC(=O)c3cc(NC(=O)[C@H](CO)NC(=O)OC(C)(C)C)ccc3Cl)c1)O2` (some centres undefined) as the molecule, how does the growth read?
A: 86.8%

Q: For `CC(=O)c1cccc(NC(=O)CCC(=O)NS(=O)(=O)c2ccc(C)cc2)c1`, which growth is on record?
A: 110%

Q: With `C#CCOc1ccc(/C=N/Nc2nc(-c3ccc(F)cc3)cs2)cc1OC` as the molecule, how does the growth read?
A: 84.9%

Q: Which growth does the source give for `CC1(C)CC[C@]2(C(=O)O)CC[C@]3(C)C(=CCC4[C@@]5(C)C[C@@H](O)[C@@H]6OC(c7ccccc7Br)OC[C@@]6(C)C5CC[C@]43C)C2C1` (some centres undefined) here?
A: 36%

Q: How did the growth turn out when `COc1cc2oc(-c3cccc(C(=O)Nc4ccc(Cl)cc4)c3)cc(=O)c2c(OCCNC(=O)[C@H](CCC(=O)OC(C)(C)C)NC(=O)OC(C)(C)C)c1OC` was run?
A: 107%

Q: For `O=C(O)c1ccc(-c2ccc(/C=N/NC(=O)c3[nH]c4ccc(Br)cc4c3-c3ccccc3)o2)cc1`, which growth is on record?
A: 75.9%

Q: `CCCCc1c(Nn2cnnn2)no[n+]1[O-]` was tested. Which growth did it give?
A: 83.2%

Q: Which growth does the source give for `CC1=C(C(=O)OCc2ccccc2)C(c2c(O)cc(O)cc2O)n2c(nc3ccccc32)N1` (centres undefined) here?
A: 73.6%

Q: With `O=C(/C=C/c1cccc(OCc2ccccc2)c1)c1nc2ccccc2[nH]1` as the molecule, how does the growth read?
A: 105%

Q: Which growth does the source give for `COc1ccc2oc3c4[nH]c5ccccc5c4c4c(c3c2c1)C(=O)N(C(=O)OC(C)(C)C)C4=O` here?
A: 6.78% (active)

Q: For `O=C(c1ccccc1)c1ccc2nc(-c3ccc(F)cc3)[nH]c2c1`, which growth is on record?
A: 41.5%

Q: How did the growth turn out when `COc1ccc(N2N=C(c3ccc4c(c3)OCO4)CC2c2cccc(NC(=O)CCCNS(=O)(=O)c3ccc(F)cc3)c2)cc1` (centres undefined) was run?
A: 99.2%

Tested on: OVCAR-4 ovarian
Experiment: as above
Settings: 10 µM unless noted

Q: Which growth does the source give for `COc1c(F)ccc(C(=O)Nc2ccc3nc(NC(=O)C4CCCN(S(=O)(=O)c5ccc(Br)s5)C4)sc3c2)c1F` (centres undefined) here?
A: 67.9%

Q: With `Cc1ccc(-c2nc(Nc3ccccc3S(N)(=O)=O)c3ccccc3n2)cc1` as the molecule, how does the growth read?
A: 74.2%

Q: `Clc1cccc(Cl)c1/C=C/c1cc(/C=C/c2ccc(Br)cc2)c2ccccc2n1` was tested. Which growth did it give?
A: 93.8%

Q: With `COc1ccc(/C=C/c2n(Cc3ccc4ccccc4c3)c3ccccc3[n+]2Cc2ccc3ccccc3c2)cc1` as the molecule, how does the growth read?
A: -65% (active)

Q: Which growth does the source give for `C#CCOc1cc(N(CC)CC)ccc1C(C(=O)NC(C)(C)C)N(C(=O)C1CCc2cc(F)ccc2O1)c1ccc(Br)cc1` (centres undefined) here?
A: 82.3%

Q: For `CSc1ccc(C(=O)Nc2ccc3nnn(/C(C#N)=C/c4ccccn4)c3c2)cc1`, which growth is on record?
A: 37%

Q: With `COC(=O)/C=C/c1cccc2c1C(=O)NC(C)(c1cc3ccccc3oc1=O)N2` (centres undefined) as the molecule, how does the growth read?
A: 70%

Q: With `O=C(COc1ccc2c(c1)CCCC(=O)N2)NCc1ccccc1` as the molecule, how does the growth read?
A: 92%

Q: For `COc1ccc(Cc2nn(CC(=O)N/N=C/c3ccc(F)cc3)c(=O)c3c(C)noc23)cc1`, which growth is on record?
A: -35.8% (active)

Q: How did the growth turn out when `CCCSc1nc(NCCc2c[nH]c3ccccc23)c(C#N)c(-c2ccc(F)cc2)n1` was run?
A: 70.7%

Q: Which growth does the source give for `O=C(O)Cn1c(O)c(/C=C2/C=c3cc4c(cc3=NC2=O)OCCO4)sc1=S` here?
A: 109%

Q: For `COc1ccc(C(=O)/C=C/c2ccc(OCc3ccc(F)cc3)c(OC)c2)cc1OC`, which growth is on record?
A: 17.3%

Q: `Cn1cc(-c2cc(N)n3nc(-c4c[nH]c5ccccc45)cc3n2)c2cc(Br)cnc21` was tested. Which growth did it give?
A: 5.89% (active)

Q: Which growth does the source give for `CC(=O)/C=C/c1cccc2c1C(=O)NC(C)(c1cc3cc(Br)ccc3oc1=O)N2` (centres undefined) here?
A: 27.2%

Q: How did the growth turn out when `CCN(CC)c1ccc(/C=N/Nc2nc(-c3ccc(Br)cc3)cs2)c(O)c1` was run?
A: 70.2%

Q: How did the growth turn out when `CC1(C)CC[C@]2(C(=O)O)CC[C@]3(C)C(=CCC4[C@@]5(C)C[C@@H](O)[C@@H]6OC(c7ccco7)OC[C@@]6(C)C5CC[C@]43C)C2C1` (some centres undefined) was run?
A: 47.9%

Q: Which growth does the source give for `C/C(=N\N=C\c1cc([N+](=O)[O-])ccc1Cl)c1ccc2c(c1)Nc1ccccc1S2` here?
A: -10.7% (active)

Q: `CN(C)c1nc(NCCNS(=O)(=O)c2ccc(C3=Nc4c(N)nc(N)nc4NC(c4ccc(C(F)(F)F)cc4)C3)cc2)nc(Nc2ccc(F)cc2)n1` (centres undefined) was tested. Which growth did it give?
A: 31.3%

Q: Which growth does the source give for `Cn1cc(-c2cc(N)n3nc(-c4cn(C)c5ccc(Cl)cc45)cc3n2)c2ccccc21` here?
A: 111%

Q: `O=C(/C=C/c1ccc(-c2ccccc2)cc1)c1nc2ccccc2n1Cc1ccc(Br)cc1` was tested. Which growth did it give?
A: 50%

Q: For `COc1cc2c(c(OC)c1OC)C(=O)CC(c1cccc(NC(=O)c3cc(NC(=O)[C@H](CO)NC(=O)OC(C)(C)C)ccc3Cl)c1)O2` (some centres undefined), which growth is on record?
A: 47.9%

Q: How did the growth turn out when `CC(=O)c1cccc(NC(=O)CCC(=O)NS(=O)(=O)c2ccc(C)cc2)c1` was run?
A: 118%

Q: `C#CCOc1ccc(/C=N/Nc2nc(-c3ccc(F)cc3)cs2)cc1OC` was tested. Which growth did it give?
A: 65.6%

Q: For `CC1(C)CC[C@]2(C(=O)O)CC[C@]3(C)C(=CCC4[C@@]5(C)C[C@@H](O)[C@@H]6OC(c7ccccc7Br)OC[C@@]6(C)C5CC[C@]43C)C2C1` (some centres undefined), which growth is on record?
A: 33.1%

Q: How did the growth turn out when `COc1cc2oc(-c3cccc(C(=O)Nc4ccc(Cl)cc4)c3)cc(=O)c2c(OCCNC(=O)[C@H](CCC(=O)OC(C)(C)C)NC(=O)OC(C)(C)C)c1OC` was run?
A: 93%

Q: Which growth does the source give for `O=C(O)c1ccc(-c2ccc(/C=N/NC(=O)c3[nH]c4ccc(Br)cc4c3-c3ccccc3)o2)cc1` here?
A: 38%

Q: Which growth does the source give for `CCCCc1c(Nn2cnnn2)no[n+]1[O-]` here?
A: 55%

Q: For `CC1=C(C(=O)OCc2ccccc2)C(c2c(O)cc(O)cc2O)n2c(nc3ccccc32)N1` (centres undefined), which growth is on record?
A: 84%

Q: For `O=C(/C=C/c1cccc(OCc2ccccc2)c1)c1nc2ccccc2[nH]1`, which growth is on record?
A: 59.4%

Q: For `CC(=O)OCC1OC(OC2C(COC(C)=O)OC(n3cc(COc4ccc5ccc(=O)oc5c4)nn3)C(OC(C)=O)C2OC(C)=O)C(OC(C)=O)C(OC(C)=O)C1OC(C)=O` (centres undefined), which growth is on record?
A: 115%

Q: Which growth does the source give for `COc1ccc2oc3c4[nH]c5ccccc5c4c4c(c3c2c1)C(=O)N(C(=O)OC(C)(C)C)C4=O` here?
A: -6.75% (active)

Q: Which growth does the source give for `O=C(c1ccccc1)c1ccc2nc(-c3ccc(F)cc3)[nH]c2c1` here?
A: 49.5%

Q: Which growth does the source give for `CC1(C)CC[C@]2(C(=O)Nc3ccc(Br)cc3)CC[C@]3(C)C(=CCC4[C@@]5(C)C[C@@H](O)[C@H](O)[C@@](C)(CO)C5CC[C@]43C)C2C1` (some centres undefined) here?
A: 5.44% (active)

Q: With `C#CCOc1ccc(/C=N/Nc2nc(-c3cc4cc(OC)ccc4oc3=O)cs2)cc1OC` as the molecule, how does the growth read?
A: 40.7%

Q: For `COc1cc(-c2nc3cc(Cl)c(Cl)cc3[nH]2)ccc1OCc1nnc(-c2cccs2)o1`, which growth is on record?
A: 40.8%

Q: With `COc1ccc(N2N=C(c3ccc4c(c3)OCO4)CC2c2cccc(NC(=O)CCCNS(=O)(=O)c3ccc(F)cc3)c2)cc1` (centres undefined) as the molecule, how does the growth read?
A: 57.5%

Q: For `C=C1CC[C@@H]2[C@]3(C)COC(c4ccccc4)O[C@@H]3CC[C@@]2(C)[C@@H]1C/C=C1/C(=O)OCC1OC(C)=O` (some centres undefined), which growth is on record?
A: 0.176% (active)

Q: For `Cc1sc2c(c1C)C(c1ccc(Cl)cc1)=N[C@@H](CC(=O)NCCCCCNC(=O)COc1ccc(C3CCC(=O)NC3=O)cc1)c1nnc(C)n1-2` (some centres undefined), which growth is on record?
A: 22.8%
